From PubChem BioAssay (Tox21) come the findings set out here.

Each structure is given as a SMILES string. Inconclusive results are not listed. Activity calls are given as the source filed them. Unless noted, calls follow the shape of the dose curve; as a rule, active = well fitted curve in the direction sought with a large enough effect in the repeat runs; inconclusive = weak or mixed curves; inactive = no such curve, though single readings can be large; an effect the other way counts as inactive or inconclusive.

Assay [1] can be described thus: qHTS assay to identify small molecule antagonists of the glucocorticoid receptor (GR) signaling pathway - cell viability counter screen (AID 720693). Also: nearly all actives have a fitted effect of over 55% in size. A general note: qHTS replaces the single test concentration by a dilution series.
Assay [2] can be described thus: qHTS assay for identifying genotoxic compounds that show differential cytotoxicity against isogenic chicken DT40 cell lines with known DNA damage response pathways - wild type cell line (AID 743012). Also: nearly all actives have a fitted effect of over 60% in size. In outline:
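Using parental DT40 (300 cells/well), compounds delivered in DMSO incubate 40 h at 37 C/5% CO2. CellTiter-Glo reagent then stands 30 min at room temperature, and luminescence gives cell viability.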

Assay [3] is described as follows: qHTS assay for identifying genotoxic compounds that show differential cytotoxicity against isogenic chicken DT40 cell lines with known DNA damage response pathways - Rev3 mutant cell line (AID 743014). Also: nearly all actives have a fitted effect of over 55% in size.
A short description of assay [4]: qHTS assay for identifying genotoxic compounds that show differential cytotoxicity against isogenic chicken DT40 cell lines with known DNA damage response pathways - Rad54/Ku70 mutant cell line (AID 743015). Also: nearly all actives have a fitted effect of over 60% in size.
Assay [5] in a line: qHTS assay to identify small molecule antagonists of the androgen receptor (AR) signaling pathway - cell viability counter screen (AID 743033; also: nearly all actives have a fitted effect of over 45% in size).
Assay [6] concerns the target Androgen receptor (Homo sapiens) (UniProt P10275). Description: qHTS assay to identify small molecule antagonists of the androgen receptor (AR) signaling pathway (AID 743035; active = well fitted inhibition curve with a large enough effect in the signal ratio in the repeat runs, not every such curve was filed as active; the % refers to the signal ratio). The essentials:
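Using qHTS, AR-UAS-bla GripTite HEK293 cells received compound, then R1881, and were cultured 16 h at 37C/5% CO2 before a 2 h room-temperature LiveBLAzer B/G FRET substrate step and fluorescence measurement.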

For assay [7] the target is unchanged. The assay can be described thus: qHTS assay to identify small molecule agonists of the androgen receptor (AR) signaling pathway (AID 743036; active = well fitted activation curve with a large enough effect in the signal ratio in the repeat runs, with a control signal flat, not every such curve was filed as active; the % refers to the signal ratio). In outline:
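In this Tox21 qHTS, 2,000 HEK293 AR-bla cells per well were incubated with compounds for 16 h at 37C and 5% CO2. Fluorescence intensity was recorded 2 h after adding LiveBLAzer B/G FRET substrate at room temperature.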

The target is the same in assay [8]. The assay can be described thus: qHTS assay to identify small molecule agonists of the androgen receptor (AR) signaling pathway using the MDA cell line (AID 743040; also: nearly all actives have a fitted effect of over 20% in size). In outline:
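Human breast carcinoma MDA-kb2 reporter cells (MMTV-luc, AR/GR elements) were treated for 16 h at 37C in 0% CO2 following a 5 h settling period. Signal was quantified by ONE-Glo luminescence.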

Assay [9] can be described thus: qHTS assay to identify small molecule antagonists of the androgen receptor (AR) signaling pathway using the MDA cell line - cell viability counter screen (AID 743041; also: nearly all actives have a fitted effect of over 45% in size). The essentials: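 Same-well cytotoxicity was assessed by CellTiter-Fluor in MDA-kb2 AR-luc cells after 16 h of compound treatment under R1881 agonism.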
Assay [10] addresses Androgen receptor (Homo sapiens) (UniProt P10275). The assay can be described thus: qHTS assay to identify small molecule antagonists of the androgen receptor (AR) signaling pathway using the MDA cell line (AID 743042; also: nearly all actives have a fitted effect of over 55% in size). In outline:
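MDA-kb2 breast carcinoma cells carrying MMTV-luciferase (AR/GR responsive) were co-treated with compounds and the agonist R1881 for 16 h at 37C. Inhibition read as ONE-Glo luminescence; CellTiter-Fluor fluorescence measured in parallel for cytotoxicity.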

A short description of assay [11]: qHTS assay to identify small molecule antagonists of the thyroid receptor (TR) signaling pathway - cell viability counter screen (AID 743064). Also: nearly all actives have a fitted effect of over 50% in size. In outline:
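Counter screen for cytotoxicity: compound plus T3 (1 nM final) on GH3.TRE-Luc cells, 23.5 h at 37 °C, then fluorescence viability readout with CellTiter-Fluor.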

Assay [12] addresses Estrogen receptor (Homo sapiens) (UniProt P03372). The assay can be described thus: qHTS assay to identify small molecule antagonists of the estrogen receptor alpha (ER-alpha) signaling pathway (AID 743069; active = well fitted curve in the direction sought with a large enough effect in the signal ratio in the repeat runs, not every such curve was filed as active; the % refers to the signal ratio). The essentials: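 Reporter cells (ER-alpha-bla, HEK293 background) are conditioned overnight in stripped-serum medium (2% charcoal-stripped FBS). Compound and 17beta-estradiol exposure runs 18 hr at 37C, 5% CO2.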

Assay [13] in a line: qHTS assay to identify small molecule antagonists of the estrogen receptor alpha (ER-alpha) signaling pathway - cell viability counter screen (AID 743074; calls by dose curve;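 also: HEK293 cells carrying ER-alpha-UAS-bla reporter stimulated with 17beta-estradiol; nearly all actives have a fitted effect of over 45% in size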).
The target of assay [14] is Estrogen receptor (Homo sapiens) (UniProt P03372). The assay can be described thus: qHTS assay to identify small molecule agonists of the estrogen receptor alpha (ER-alpha) signaling pathway (AID 743075; calls by dose curve;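 also: HEK293 GripTite cells with ER-alpha and UAS-driven beta-lactamase reporter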; also: potency is read from the fitted curve at half-maximal effect).
Estrogen receptor (Homo sapiens), sequence (P03372 whole entry, looked up): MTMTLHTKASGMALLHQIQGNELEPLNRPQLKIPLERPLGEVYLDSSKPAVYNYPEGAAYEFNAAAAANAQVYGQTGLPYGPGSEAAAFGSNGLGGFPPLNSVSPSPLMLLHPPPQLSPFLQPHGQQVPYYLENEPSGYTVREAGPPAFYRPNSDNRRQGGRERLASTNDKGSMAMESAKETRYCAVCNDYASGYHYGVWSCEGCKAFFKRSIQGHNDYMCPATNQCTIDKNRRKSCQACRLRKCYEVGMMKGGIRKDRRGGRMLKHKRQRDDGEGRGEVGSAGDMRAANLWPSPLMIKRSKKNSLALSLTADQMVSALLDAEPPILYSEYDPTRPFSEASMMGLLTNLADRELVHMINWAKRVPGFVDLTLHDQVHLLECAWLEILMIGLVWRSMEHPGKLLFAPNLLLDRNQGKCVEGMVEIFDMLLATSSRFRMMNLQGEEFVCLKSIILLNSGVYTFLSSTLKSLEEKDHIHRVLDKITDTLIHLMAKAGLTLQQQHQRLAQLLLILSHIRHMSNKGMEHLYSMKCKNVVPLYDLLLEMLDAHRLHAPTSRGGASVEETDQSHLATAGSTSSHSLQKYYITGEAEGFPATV
Assay [15] has the same target. Description: qHTS assay to identify small molecule agonists of the estrogen receptor alpha (ER-alpha) signaling pathway using the BG1 cell line (AID 743079). Also: nearly all actives have a fitted effect of over 20% in size. Also: potency is read from the fitted curve at half-maximal effect.
Assay [16] is described as follows: qHTS assay to identify small molecule antagonists of the estrogen receptor alpha (ER-alpha) signaling pathway using the BG1 cell line (AID 743080; calls by dose curve;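 also: BG1 cells stimulated with 17beta-estradiol alongside compound; series mostly up to about 70 µM; nearly all actives have a fitted effect of over 25% in size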). In outline: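 Luciferase inhibition measured with ONE-Glo after 30 min at RT in BG1Luc4E2 cells given test compounds and 17beta-estradiol for 21.5 h at 37 C; CellTiter-Fluor viability read in the same wells beforehand.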

Assay [17] is described as follows: qHTS assay to identify small molecule antagonists of the estrogen receptor alpha (ER-alpha) signaling pathway using the BG1 cell line - cell viability counter screen (AID 743081).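 Also: compound given together with 17beta-estradiol as the ER stimulus; series mostly up to about 70 µM; nearly all actives have a fitted effect of over 45% in size.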
For another assay, the target named is Aromatase (Homo sapiens) (UniProt P11511). The assay can be described thus: qHTS assay to identify aromatase inhibitors (AID 743083). Also: series mostly up to about 70 µM; nearly all actives have a fitted effect of over 55% in size.
Aromatase (Homo sapiens), sequence (P11511 whole entry, looked up): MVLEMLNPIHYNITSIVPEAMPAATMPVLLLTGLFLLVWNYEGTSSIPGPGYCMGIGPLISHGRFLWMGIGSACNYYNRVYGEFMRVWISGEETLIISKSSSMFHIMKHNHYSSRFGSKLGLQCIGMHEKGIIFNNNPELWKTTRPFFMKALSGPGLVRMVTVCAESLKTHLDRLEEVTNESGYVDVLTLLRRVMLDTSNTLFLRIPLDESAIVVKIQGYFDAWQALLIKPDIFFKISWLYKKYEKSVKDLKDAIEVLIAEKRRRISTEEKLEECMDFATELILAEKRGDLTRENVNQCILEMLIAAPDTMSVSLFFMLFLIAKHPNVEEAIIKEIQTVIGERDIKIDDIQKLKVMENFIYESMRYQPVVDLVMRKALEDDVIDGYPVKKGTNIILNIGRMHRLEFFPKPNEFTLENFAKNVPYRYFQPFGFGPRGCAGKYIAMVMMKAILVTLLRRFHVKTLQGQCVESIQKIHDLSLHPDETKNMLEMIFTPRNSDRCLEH
A short description of assay [18]: qHTS assay to identify small molecule antagonists of the thyroid receptor (TR) signaling pathway (AID 743065). In outline:
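GH3.TRE-Luc rat pituitary cells (two TREs driving luciferase) were dosed with compound, then stimulated with 1 nM T3 (final) for 23.5 h at 37 C. ONE-Glo luminescence was the read-out, with CellTiter-Fluor fluorescence as the cytotoxicity counter-screen.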

In assay [19] the test system is thyroid hormone receptor (rat, GH3 cells). The assay can be described thus: qHTS assay to identify small molecule agonists of the thyroid receptor (TR) signaling pathway (AID 743066; calls by dose curve).

Androgen receptor (Homo sapiens), sequence (P10275 whole entry, looked up): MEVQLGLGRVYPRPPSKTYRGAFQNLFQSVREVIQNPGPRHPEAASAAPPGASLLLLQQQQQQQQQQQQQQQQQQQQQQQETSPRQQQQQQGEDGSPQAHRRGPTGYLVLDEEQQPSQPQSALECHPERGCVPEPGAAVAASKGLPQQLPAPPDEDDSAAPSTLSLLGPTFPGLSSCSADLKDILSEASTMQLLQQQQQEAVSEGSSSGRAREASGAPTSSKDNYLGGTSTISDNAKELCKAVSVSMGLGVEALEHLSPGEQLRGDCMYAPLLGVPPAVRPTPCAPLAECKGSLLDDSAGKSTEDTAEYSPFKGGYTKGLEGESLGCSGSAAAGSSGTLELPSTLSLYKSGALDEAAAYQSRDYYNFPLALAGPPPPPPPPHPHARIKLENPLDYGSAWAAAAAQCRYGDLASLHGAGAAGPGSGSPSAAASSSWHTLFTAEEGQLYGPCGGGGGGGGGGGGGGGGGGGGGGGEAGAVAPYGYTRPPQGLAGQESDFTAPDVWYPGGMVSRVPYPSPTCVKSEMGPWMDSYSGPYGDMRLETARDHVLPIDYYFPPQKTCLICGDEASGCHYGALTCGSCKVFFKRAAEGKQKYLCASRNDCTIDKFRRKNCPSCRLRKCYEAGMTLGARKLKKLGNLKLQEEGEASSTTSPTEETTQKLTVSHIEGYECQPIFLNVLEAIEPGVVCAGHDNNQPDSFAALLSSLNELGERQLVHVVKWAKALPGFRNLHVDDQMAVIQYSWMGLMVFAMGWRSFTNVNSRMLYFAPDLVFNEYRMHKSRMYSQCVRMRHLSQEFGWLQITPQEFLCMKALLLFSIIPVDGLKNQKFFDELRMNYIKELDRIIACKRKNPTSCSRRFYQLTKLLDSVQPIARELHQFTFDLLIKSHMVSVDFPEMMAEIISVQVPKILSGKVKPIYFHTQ

`C/C=C(\C)C(C)=O`: the call in assay [1], in assay [5], in assay [6], in [7], in [10] and in [12] was inactive. In addition, the molecule was called inactive (in [13]; in assay [16]; with Aromatase (Homo sapiens)). For the same molecule, the Potency result in [2], in [3], in assay [4], in assay [8], in [9] and in [11] was “inactive” throughout. For the same molecule, the Potency entry in assay [14], in [15] and in assay [17] was “inactive” in each case.

In the case of `c1ccc(B(c2ccccc2)c2ccccc2)cc1`, the result (in assay [1]; in [5]; in assay [19]; in assay [12]; in assay [13]; in the assay with Aromatase (Homo sapiens)) was inactive. The Potency result in assay [2], in assay [3], in assay [4], in assay [9], in [11] and in assay [18] was “inactive” in each case. Moreover, the Potency result in assay [17] is “inactive”. Further, the Potency in assay [14] was 30.9 µM [activator] (active); in assay [15] it was 34.3 µM (active).

Consider `CC1=C(O)C(=O)C(C)O1` (stereo not drawn), for which the outcome (in assay [1]; in assay [5]; in assay [19]; in assay [13]; in assay [16]; with Aromatase (Homo sapiens)) was inactive. The Potency entry in assay [2], in assay [3], in assay [4], in [9], in assay [11] and in assay [18] was “inactive” each time. Moreover, the Potency entry in assay [14], in [15] and in assay [17] was “inactive” in each case.

In the case of `O=C(CCCCC(=O)Nc1c(I)cc(I)c(C(=O)O)c1I)Nc1c(I)cc(I)c(C(=O)O)c1I`, the molecule was called inactive in assay [1], in [5], in [19], in assay [12], in [13] and in assay [16]. Further, in the assay with Aromatase (Homo sapiens), the outcome was inactive. For the same molecule, the Potency entry in [2], in assay [3], in [4], in assay [9], in assay [11] and in assay [18] was “inactive” in each case. For the same molecule, the Potency result in [14] and in assay [15] was “inactive” in each case.

Turning to `CCCc1ccc(O)cc1`, the outcome (in assay [1]; in assay [5]; in assay [19]; in assay [13]; in assay [16]; with Aromatase (Homo sapiens)) was inactive. Besides, the Potency entry in [2], in assay [3], in assay [4], in [9], in [11] and in assay [18] was “inactive” throughout. Further, the Potency entry in assay [14] and in [17] was “inactive” throughout.

As for `O=C(Cn1ccnc1[N+](=O)[O-])NCc1ccccc1`, the call (in [1]; in assay [5]; in assay [19]; in [13]; in assay [16]; in the assay with Aromatase (Homo sapiens)) was inactive. In addition, the Potency result in assay [2], in assay [3], in [4], in [9], in assay [11] and in [18] was “inactive” each time. Also, the Potency entry in assay [14], in [15] and in [17] was “inactive” each time.

For the molecule `CC(=O)C1C(=O)C=C(C)OC1=O` (stereo not drawn), the molecule was called inactive (in [1]; in assay [5]; in [19]; in assay [12]; in assay [16]; in the assay with Aromatase (Homo sapiens)). The Potency entry in assay [2], in assay [3], in assay [4], in [9], in assay [11] and in [18] was “inactive” throughout. In addition, the Potency entry in assay [14], in [15] and in assay [17] was “inactive” throughout.

As for `[O]=[Mo](=[O])=[O]`, the molecule was called inactive in [1], in assay [5], in assay [19], in assay [12], in assay [13] and in assay [16]. Further, the outcome in the assay with Aromatase (Homo sapiens) was inactive. In addition, the Potency entry in assay [2], in assay [3], in assay [4], in [9], in assay [11] and in [18] was “inactive” each time. In addition, the Potency entry in [14], in assay [15] and in [17] was “inactive” throughout.

Consider `N#Cc1ccccc1O`, for which the result (in assay [1]; in assay [5]; in assay [19]; in assay [13]; in [16]; in the assay with Aromatase (Homo sapiens)) was inactive. Further, the Potency entry in assay [2], in assay [3], in [4], in [9], in assay [11] and in assay [18] was “inactive” throughout. The Potency entry in [14], in assay [15] and in [17] was “inactive” throughout.
